“And” between values parts separate entries of the source, which are not always exact repeats. Equal entries are not always repeated. The campaign covered roughly 340,000 compounds. About 260 (0.076%) were called active. Many of the other results were omitted from the sample, so actives are more common in it than they were. Unmarked numbers belong to inactive results.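 The calls were made as follows: active = highest replicate inhibition at or above 60% at 9 µM, even if other replicates fall short; inactive = all replicates below 60% inhibition.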

The test system of this test is Kaposi's sarcoma herpesvirus LANA C-terminal domain (residues 932-1162) DNA binding. The experiment in a line: inhibitors of KSHV C-LANA binding to DNA, primary screen, biochemical, fluorescence polarization, FAM-LBS DNA, MBP-C-LANA, single point (AID 504423).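 Also: 0% = neutral control wells and 100% = 4 µM acridine orange control.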 The settings on record: at 9 µM, hits give high values.
Regarding `Clc1ccc(-c2nnc(-c3ccccc3)nc2N2CCSCC2)cc1`, the inhibition was -0.189%.
Consider `Cc1ccccc1OCC(=O)NNC(=O)c1cc(S(=O)(=O)N(C)C)ccc1N1CCCC1`, for which the inhibition is -0.594%.
The result for `CC(C)Cn1c(=O)c2ccccc2n2c(CCC(=O)NCc3ccccn3)nnc12` reads -0.283%; that for `OCCC1CN(Cc2ccc3nsnc3c2)CCN1C1CCCC1` (stereo not drawn), -1.26%; that for `Oc1c(Cl)cc(Cl)c(Cl)c1Cc1c(O)c(Cl)cc(Cl)c1Cl`, -0.191%.
The result for `Clc1ccc(C2=CSC3=Nc4cccc5cccc(c45)N23)cc1` reads 0.203%; that for `Cc1cc2nc(SCCN3CCOCC3)[nH]c2cc1C`, -0.479%; that for `Cc1cc(/C=N/Nc2ccc([N+](=O)[O-])cn2)c(C)n1-c1cccc(C(=O)O)c1`, 64.5% (active).
To `CO/N=C(\C(=O)N[C@@H]1C(=O)N2C(C(=O)O)=C(COC(C)=O)CS[C@H]12)c1csc(N)n1` (stereo in doubt) belongs 8.29% and 6.28% and 10.6%; to `Cc1c(C=O)n(C)n(-c2ccccc2)c1=O`, 0.314%; to `Cc1ccc(S(=O)(=O)n2oc(=O)c(C3CCCCC3)c2N)cc1`, -3.57%.
Take `O=C1C=C(c2cccc(Cl)c2O)C[C@@H](c2ccc(F)cc2)C1`: the inhibition is 0.749%.
The result for `CCCN(CCC)C(=O)C1c2ccccc2Oc2ccccc21` reads 88.3% (active).
The result for `S=C(Nc1cccc(Br)c1)N1CCn2cccc2C1c1cccnc1` (stereo not drawn) reads 0.461%; that for `O=C(NCc1ccncc1)c1cccc(NS(=O)(=O)c2ccc(F)c(F)c2)c1`, -0.916%; that for `Cc1ccc2c(c1)N(CC(=O)N1CCCc3ccccc31)C(=O)C(C)O2` (stereo not drawn), 2.64%.
`c1ccc(CNc2ncnc3[nH]ncc23)cc1`: the inhibition was -0.81%.
Consider `COCc1ccc(CN2CCC(Oc3ccc(C(=O)NCc4ccccn4)cc3)CC2)o1`, for which the inhibition is -1.54%.
To `CCOC(=O)CC(NC(=O)C1c2ccccc2Oc2ccccc21)c1ccc(C)cc1` (stereo not drawn) belongs 1.2%; to `Cc1ccsc1C(=O)N[C@@H](C)c1nnc2ccccn12`, 1.44%; to `CC(=O)Nc1ccc(SCC(=O)Nc2ccccc2Oc2ccccc2)cc1`, 1.36%.
To `CC(OC(=O)/C=C/c1ccccc1)C(=O)Nc1ccc(C(N)=O)cc1` (stereo not drawn) belongs 2.44%.
To `COc1ccc(-c2c(C)nn3c(N4CCC(C(=O)N5CCCCC5)CC4)cc(C)nc23)cc1OC` belongs -1.26%; to `CCOc1ncccc1C(=O)NCCc1ccc(OC)cc1`, 0.452%.
In the case of `C[C@H](CO)N1C[C@H](C)[C@H](CN(C)C(=O)Nc2ccc(C(F)(F)F)cc2)Oc2c(NC(=O)c3ccncc3)cccc2C1=O`, the inhibition is -3.26%.
The result for `CCOC(=O)C1=C(O)/C(=C/c2ccc(OCC(=O)Nc3ccc(C)cc3)cc2)N=C1C` reads 0.825%; that for `Cc1cc(C)nc(NNC2=CC(=O)CC(C)(C)C2)n1`, 2.32%; that for `S=c1[nH]ccn1-c1ccc(Cl)cc1`, -5.31%.
To `COC(=O)c1cc(NC2c3ccccc3C(=O)N2c2ccc(Cl)cn2)cc(C(=O)OC)c1` (stereo not drawn) belongs -1.05%; to `O=C1COc2c1ccc(O)c2O`, 105% (active); to `CCC(Sc1nncn1C)C(=O)Nc1nnc(-c2ccc(Cl)cc2)s1` (stereo not drawn), -3.46%.
The result for `NC(N)=NCCCc1cn(CC(=O)N2CCNCC2)nn1` reads -0.256%; that for `CCN(CC(=O)Nc1ccc(OC)cc1)C(=O)c1ccc(Cl)c(S(=O)(=O)N2CCCC2)c1`, 3.81%.
For the molecule `C(=N/N1CCN(c2ccccc2)CC1)/c1cccs1`, the inhibition was -0.282%.
The result for `O=c1[nH]nc(SCCS(=O)(=O)c2ccc(F)cc2)n1-c1ccccc1C(F)(F)F` reads -0.936%; that for `O=C(CNCc1ccc(Cl)cc1)Nc1cccc(C(=O)O)c1`, 0.621%; that for `Cc1cc(NC(=O)/C=C/C(=O)N(c2ccccc2C)C(C(=O)NC2CCCC2)c2ccc(F)cc2)no1` (stereo not drawn), 0.894%.
To `CC(C)n1c(NCc2c[nH]c3ccccc23)nc2ccccc21` belongs -1.36%; to `CCCCC(CC(C)O)c1n[nH]c(=S)n1-c1ccccc1` (stereo not drawn), 0.671%.
To `COc1ccc2c(c1)c1ncn(Cc3ccccn3)c(=O)c1n2C` belongs -1.99%.
Consider `CC(C)(C)NC(=O)CN1CCC(NC(=O)C23CC4CC(CC(C4)C2)C3)CC1`, for which the inhibition is 0.793%.
On to `CCC(C)(C)c1ccc(OCC(=O)N(C)C)c(C(C)(C)CC)c1`, for which the inhibition was 1.97%.
To `Fc1ccccc1Cc1ccc(Cl)nn1` belongs -0.587%; to `Cc1ccc(N2CCN(C(=O)c3cccs3)CC2)c(C)c1`, 0.336%; to `Cc1cc(C)c(NC(=O)CN2CCCCCC2)c(C)c1`, 1.26%.
As for `Cc1cc(C)c(S(=O)(=O)c2ccc(F)cc2C)c(=O)[nH]1`, the inhibition was -0.026%.
Consider `O=C(Nc1ccc2sc3ccccc3c(=O)c2c1)c1ccccc1Cl`, for which the inhibition is -0.526%.
The result for `O=C(NCCCc1ccccc1)C(=O)c1c[nH]c2ccccc12` reads 1.71%.
To `Cc1ccc(CNC(=O)C(=O)c2cn(CC(=O)N3CCCC3)c3ccccc23)cc1` belongs 2.35%; to `COC(=O)C1=C(O)/C(=C/c2ccc(OCC(=O)Nc3ccccc3)cc2)N=C1C`, 0.272%; to `CCn1c(=S)sc2c(=O)n(CC(=O)Nc3cccc(Br)c3)c(C)nc21`, -0.393%.
To `Cc1cc(/C=N/NC(N)=O)c(C)n1C1CCCCC1` belongs -1.79%; to `Cc1ccc(C)c(-n2ccnc2SCC(N)=O)c1`, -0.0657%.
With `C=CC1=C(C(=O)O)N2C(=O)[C@@H](NC(=O)/C(=N\OCC(=O)O)c3csc(N)n3)[C@H]2SC1`, the inhibition is 22.9%.
The result for `CCC(C)(C)NC(=O)C(c1ccccn1)N(C(=O)c1csnn1)c1ccccc1` (stereo not drawn) reads -0.461%.
With `N=C1c2ccccc2-c2ccccc21`, the inhibition is 1.95%.
On to `COC(=O)C[n+]1cccc2ccccc21`, for which the inhibition was 70.1% (active).
On to `CCCN(CC(=O)Nc1ccc(OC)c(OC)c1)CC(=O)Nc1ccc(F)c(F)c1F`, for which the inhibition is 3.86%.
To `Cc1ccc(NC(=O)Cn2cccc2C2=NC(c3ccccc3)CO2)c(C)c1` (stereo not drawn) belongs 0.882%.
On to `COc1ccc(C2C(C#N)=C(N)Oc3cc(N)ccc32)cc1OC` (stereo not drawn), for which the inhibition was -0.0442%.
To `c1ccc(CSc2ncnc3c2sc2nc(N4CCOCC4)c4c(c23)CCCC4)cc1` belongs 0.637%; to `Cc1cc(C)c(CN2CCN(C(=O)Cn3ccc(NC(=O)OCc4ccccc4)nc3=O)CC2)c(C)c1`, 1.66%.
To `CCCn1c(N)c(C(=O)CSc2nc3ccccc3c(=O)n2-c2ccc(OC)cc2)c(=O)[nH]c1=O` belongs 0.469%.
Take `O=C1OC(Cc2ccccc2)C(c2ccccc2)C1=O` (stereo not drawn): the inhibition was 0.23%.
With `c1ccc(-n2cccc2)c(N2CCCCC2)c1`, the inhibition was 1.68%.
To `CCCOc1ccc(Cc2c(O)nc(N)[nH]c2=O)cc1C` belongs 3.16%; to `CN1C(c2ccc(F)cc2)=CS/C1=C(/C#N)c1nnc2n1-c1ccccc1SC2`, 1.32%; to `COc1cc(/C=C(\C#N)C(=O)Nc2ccc3ccccc3c2)c([N+](=O)[O-])cc1OC`, -1.48%.
In the case of `CSc1ccc(S(=O)(=O)NCC(=O)OCC(=O)NC2(C#N)CCCCC2)cc1[N+](=O)[O-]`, the inhibition was -0.312%.
To `COc1cccc(N2CC(NS(=O)(=O)c3ccc(Cl)cc3)CC2=O)c1` (stereo not drawn) belongs -1.06%; to `CC1(c2nnc(-c3ccncc3)o2)CC(c2cccnc2)=NO1` (stereo not drawn), -1.07%.
For the molecule `Cc1ccccc1CN1C[C@@H]2C[C@@H](c3cn(C)nc3-c3ccccc3)N3CCC[C@@]23C1=O`, the inhibition is -1.95%.
To `COc1cc(OC)c(NS(=O)(=O)c2cn(C)cn2)cc1Cl` belongs 0.525%; to `COCCCN(C(=O)Cn1ncc2c(=O)oc3ccc(C)cc3c21)C(C)c1ccncc1` (stereo not drawn), 1.23%.
In the case of `CC(NC(=O)CN(C)S(=O)(=O)c1ccc(F)cc1)C1CC2CCC1C2` (stereo not drawn), the inhibition is -0.793%.
As for `CC(=O)c1nnn(-c2ccc(Cl)cc2C#N)c1C`, the inhibition was -3.28%.
Turning to `C=CCNc1nc(Nc2ccc(Cl)cc2)nc(OC)n1`, the inhibition was -0.456%.
`O=C(Nc1cc(-c2ccccc2)nn1-c1ccccc1F)c1ccc([N+](=O)[O-])cc1`: the inhibition is -1.47%.
Consider `COc1ccc(NS(=O)(=O)c2ccc(C)c(C(=O)N(C)Cc3ccc(OC)cc3OC)c2)cc1`, for which the inhibition is 28.6%.
The result for `COc1cccc(Cn2cnc3c([N+](=O)[O-])c(C)c(C)cc32)c1` reads -1.77%.
The result for `COc1ccc(CN2CCN(Cc3ccc(OC)c(OC)c3OC)CC2)cc1` reads 79% (active); that for `Cc1cc(Br)ccc1NC(=O)CN(C)C(=O)CN1C(=O)NC2(CCCC2)C1=O`, 0.321%; that for `COc1cc(/C=C/C(=O)O)cc(S(=O)(=O)Nc2ccccc2SC)c1OC`, 2.56%.
On to `O=C(Cn1c[n+](CC(=O)c2ccc([N+](=O)[O-])cc2)cn1)c1ccc([N+](=O)[O-])cc1`, for which the inhibition is -0.902% and -2.71%.
To `COc1ccc(C2CC(=O)Oc3ccc(C(C)(C)C)cc32)cc1` (stereo not drawn) belongs -0.823%; to `CSc1nc(-c2ccccc2)nc(C(Cl)Cl)n1`, 1.16%.
The result for `COc1ccccc1-c1c(C#N)c(N)nc2c1CCC2` reads 1.17%; that for `CCCn1nc(NC(=O)C(C)C)c2cc3cc(OC)ccc3nc21`, -1.15%.

Values taken from PubChem BioAssay AID504423 (Broad Institute, 2011).
